The panel holds about 79,000 compounds, 15% with a hit somewhere; the sample as a whole holds those more often. Values without a mark were called inactive. The source made the active and inactive calls. Rule as the data show it: active = growth inhibition above about 70%; inactive = the rest.

Data on ten molecules can be found in PubChem BioAssay (NCI).

Assay [1] in a line: NCI Yeast Anticancer Drug Screen. Data for the rad50 strain (AID 155).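 Also: 0% = growth of vehicle-only cultures of the same strain.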 The conditions noted are these: S. cerevisiae rad50 strain growth inhibition, hits give high values. Summed up: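 Vehicle-treated cultures provide the reference for the growth inhibition reported for compound-exposed, repair-deficient yeast.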
Assay [2] is described as follows: NCI Yeast Anticancer Drug Screen. Data for the mec2-1 strain (AID 157). The conditions noted are these: S. cerevisiae mec2-1 strain, hits give high values. The method in brief: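 Yeast mec2-1 mutant treated with compound. Readout: growth inhibition vs vehicle controls.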
Assay [3] in a line: NCI Yeast Anticancer Drug Screen. Data for the sgs1 mgt1 strain (AID 161).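 Also: 0% = growth of cultures given vehicle only.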 The conditions noted are these: S. cerevisiae sgs1 mgt1 strain, hits give high values. The method in brief: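 Inhibition of yeast growth, normalised to vehicle-treated controls, is reported for a strain bearing genetic alterations in DNA damage repair.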
The nature of assay [4]: NCI Yeast Anticancer Drug Screen. Data for the cln2 rad14 strain (AID 165).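 Also: 0% = growth equal to vehicle treated cultures.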 As to conditions: S. cerevisiae cln2 rad14 strain, hits give high values. The method in brief:
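cln2 rad14 yeast strain; compound exposure; growth inhibition read vs vehicle controls.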

A short description of assay [5]: NCI Yeast Anticancer Drug Screen. Data for the bub3 strain (AID 167). As to conditions: S. cerevisiae bub3 mutant strain, hits give high values. The method in brief: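 Mutant yeast screening strain plus compound; vehicle-treated cultures serve as the 0% inhibition reference.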
Assay [6] is described as follows: NCI Yeast Anticancer Drug Screen. Data for the mlh1 rad18 strain (AID 175). The conditions noted are these: S. cerevisiae mlh1 rad18 strain growth inhibition, hits give high values. Summed up:
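Yeast w/ defined DNA-repair lesions; compound exposure; growth vs vehicle controls → % inhibition.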

The mark [7] stands for this setting: at 5.0 µM (retest, dose inferred, filed as 0.5).
Where [8] appears, read: at 50.0 µM (retest, dose inferred, filed as 5.0).

In the case of `CCCCc1ccc2c(c1)Nc1cc3ccccc3cc1N2`, the growth inhibition in assay [1] (setting [7]) was -3%; in assay [1] (setting [8]) it was 55%; in assay [1] (at 50.0 µM), 86.3% (active); in assay [2] (setting [7]) it was 1%; in assay [2] (setting [8]), 26%; in assay [2] (at 50.0 µM), 44.5%. The growth inhibition is 0% in assay [3] (setting [7]); 56% in assay [3] (setting [8]); 54.9% in assay [3] (at 50.0 µM); -13% in assay [4] (setting [7]); 30% in assay [4] (setting [8]); 33.4% in assay [4] (at 50.0 µM). Moreover, the growth inhibition was 6% in assay [5] (setting [7]); 81% (active) in assay [5] (setting [8]); 77.8% (active) in assay [5] (at 50.0 µM); 7% in assay [6] (setting [7]); 59% in assay [6] (setting [8]); 95% (active) in assay [6] (at 50.0 µM).
For `S=c1sc2nc(Cl)nc(Cl)c2s1`, the growth inhibition in assay [1] (setting [7]) is 99% (active); in assay [1] (setting [8]), 99% (active); in assay [1] (at 50.0 µM) it was 87.1% (active); in assay [2] (setting [7]) it was 100% (active); in assay [2] (setting [8]), 99% (active); in assay [2] (at 50.0 µM) it was 88.3% (active). The growth inhibition in assay [3] (setting [7]) was 100% (active); in assay [3] (setting [8]), 99% (active); in assay [3] (at 50.0 µM), 89.5% (active); in assay [4] (setting [7]), 97% (active); in assay [4] (setting [8]), 99% (active); in assay [4] (at 50.0 µM), 89.5% (active). The growth inhibition in assay [5] (setting [7]) is 100% (active); in assay [5] (setting [8]), 100% (active); in assay [5] (at 50.0 µM), 87.4% (active); in assay [6] (setting [7]) it was 99% (active); in assay [6] (setting [8]), 98% (active); in assay [6] (at 50.0 µM) it was 89.3% (active).
With `c1cc[c]([Sn]([O]c2cccc3cccnc23)([c]2ccccc2)[c]2ccccc2)cc1`, the growth inhibition in assay [1] (setting [7]) is 99% (active); in assay [1] (setting [8]), 21%; in assay [1] (at 50.0 µM) it was 89.5% (active); in assay [2] (setting [7]), 100% (active); in assay [2] (setting [8]) it was 10%; in assay [2] (at 50.0 µM) it was 92.2% (active). Further, the growth inhibition in assay [3] (setting [7]) was 100% (active); in assay [3] (setting [8]), 30%; in assay [3] (at 50.0 µM), 89.6% (active); in assay [4] (setting [7]) it was 99% (active); in assay [4] (setting [8]) it was 11%; in assay [4] (at 50.0 µM) it was 85.8% (active). In addition, the growth inhibition was 99% (active) in assay [5] (setting [7]); 63% in assay [5] (setting [8]); 90.8% (active) in assay [5] (at 50.0 µM); 100% (active) in assay [6] (setting [7]); 14% in assay [6] (setting [8]); 93% (active) in assay [6] (at 50.0 µM).
For `Brc1ccc(CCNCCN2CCCCC2)cc1`, the growth inhibition in assay [1] (setting [7]) was 19%; in assay [1] (setting [8]) it was 65%; in assay [1] (at 50.0 µM) it was 50.9%; in assay [2] (setting [7]) it was 25%; in assay [2] (setting [8]), 68%; in assay [2] (at 50.0 µM), 21%. For the same molecule, the growth inhibition in assay [3] (setting [7]) is 24%; in assay [3] (setting [8]), 68%; in assay [3] (at 50.0 µM) it was 63.2%; in assay [4] (setting [7]), 45%; in assay [4] (setting [8]) it was 61%; in assay [4] (at 50.0 µM), 37.6%. Further, the growth inhibition was 15% in assay [5] (setting [7]); 57% in assay [5] (setting [8]); 61.1% in assay [5] (at 50.0 µM); 25% in assay [6] (setting [7]); 89% (active) in assay [6] (setting [8]); 45% in assay [6] (at 50.0 µM).
In the case of `CN=C(N)NN=C(c1ccc(Cl)cc1)c1ccc(Cl)cc1`, the growth inhibition is 32% in assay [1] (setting [7]); 99% (active) in assay [1] (setting [8]); 87.8% (active) in assay [1] (at 50.0 µM); 30% in assay [2] (setting [7]); 99% (active) in assay [2] (setting [8]); 91.2% (active) in assay [2] (at 50.0 µM). Also, the growth inhibition was 51% in assay [3] (setting [7]); 99% (active) in assay [3] (setting [8]); 87.5% (active) in assay [3] (at 50.0 µM); 48% in assay [4] (setting [7]); 98% (active) in assay [4] (setting [8]); 85% (active) in assay [4] (at 50.0 µM). Besides, the growth inhibition in assay [5] (setting [7]) was 52%; in assay [5] (setting [8]), 99% (active); in assay [5] (at 50.0 µM), 83.2% (active); in assay [6] (setting [7]), 25%; in assay [6] (setting [8]) it was 98% (active); in assay [6] (at 50.0 µM), 92.4% (active).
Regarding `CCS(=O)(=O)c1ccc(NC(=O)OC2CCCCCCC2)cc1`, the growth inhibition was 5% in assay [1] (setting [7]); 89% (active) in assay [1] (setting [8]); 95.8% (active) in assay [1] (at 50.0 µM); 16% in assay [2] (setting [7]); 86% (active) in assay [2] (setting [8]); 80.6% (active) in assay [2] (at 50.0 µM). Moreover, the growth inhibition was 11% in assay [3] (setting [7]); 74% (active) in assay [3] (setting [8]); 65.5% in assay [3] (at 50.0 µM); -50% in assay [4] (setting [7]); 88% (active) in assay [4] (setting [8]); 88.8% (active) in assay [4] (at 50.0 µM). Also, the growth inhibition is 6% in assay [5] (setting [7]); -30% in assay [5] (setting [8]); 95.2% (active) in assay [5] (at 50.0 µM); 6% in assay [6] (setting [7]); 90% (active) in assay [6] (setting [8]); 91.6% (active) in assay [6] (at 50.0 µM).
On to `CC(=O)c1cccc(NC(=O)C(=O)NNc2n[nH]c(=S)n2N)c1`, for which the growth inhibition in assay [1] (setting [7]) is 16%; in assay [1] (setting [8]) it was 95% (active); in assay [1] (at 50.0 µM) it was 89.4% (active); in assay [2] (setting [7]), -20%; in assay [2] (setting [8]), 94% (active); in assay [2] (at 50.0 µM) it was 94.1% (active). Also, the growth inhibition is 6% in assay [3] (setting [7]); 90% (active) in assay [3] (setting [8]); 92.9% (active) in assay [3] (at 50.0 µM); 19% in assay [4] (setting [7]); 77% (active) in assay [4] (setting [8]); 92.4% (active) in assay [4] (at 50.0 µM). Also, the growth inhibition is -19% in assay [5] (setting [7]); 95% (active) in assay [5] (setting [8]); 92.8% (active) in assay [5] (at 50.0 µM); 19% in assay [6] (setting [7]); 94% (active) in assay [6] (setting [8]); 91.1% (active) in assay [6] (at 50.0 µM).
As for `CCOC(=O)C(/C=N\C(=S)Nc1ccc(Cl)c(Cl)c1)=C(/O)c1ccccc1`, the growth inhibition was 2% in assay [1] (setting [7]); 58% in assay [1] (setting [8]); 83.3% (active) in assay [1] (at 50.0 µM); -3% in assay [2] (setting [7]); 45% in assay [2] (setting [8]); 69% in assay [2] (at 50.0 µM). The growth inhibition in assay [3] (setting [7]) is 11%; in assay [3] (setting [8]), 38%; in assay [3] (at 50.0 µM), 75.5% (active); in assay [4] (setting [7]), -8%; in assay [4] (setting [8]), 45%; in assay [4] (at 50.0 µM), 78.6% (active). The growth inhibition in assay [5] (setting [7]) is 12%; in assay [5] (setting [8]), 35%; in assay [5] (at 50.0 µM), 78.4% (active); in assay [6] (setting [7]), -9%; in assay [6] (setting [8]) it was 49%; in assay [6] (at 50.0 µM), 81.2% (active).
As for `CCOc1cc(C(c2ccc(N(C)C)cc2)c2ccc(N(C)C)cc2)ccc1O`, the growth inhibition is -1% in assay [1] (setting [7]); 26% in assay [1] (setting [8]); 36.2% in assay [1] (at 50.0 µM); -1% in assay [2] (setting [7]); 52% in assay [2] (setting [8]); 44.8% in assay [2] (at 50.0 µM). In addition, the growth inhibition in assay [3] (setting [7]) is 0%; in assay [3] (setting [8]), 54%; in assay [3] (at 50.0 µM) it was 74.2% (active); in assay [4] (setting [7]), 2%; in assay [4] (setting [8]) it was 52%; in assay [4] (at 50.0 µM), 84.1% (active). The growth inhibition in assay [5] (setting [7]) was 8%; in assay [5] (setting [8]) it was 79% (active); in assay [5] (at 50.0 µM), 79.4% (active); in assay [6] (setting [7]) it was 0%; in assay [6] (setting [8]) it was 42%; in assay [6] (at 50.0 µM), 59.5%.
Turning to `CCCCCCOC(=O)COc1ccccc1`, the growth inhibition in assay [1] (setting [7]) is 4%; in assay [1] (setting [8]) it was 2%; in assay [1] (at 50.0 µM), 23.6%; in assay [2] (setting [7]), 0%; in assay [2] (setting [8]), -1%; in assay [2] (at 50.0 µM), -0.8%. For the same molecule, the growth inhibition in assay [3] (setting [7]) is -1%; in assay [3] (setting [8]) it was 3%; in assay [3] (at 50.0 µM), 20.6%; in assay [4] (setting [7]), 5%; in assay [4] (setting [8]), 1%; in assay [4] (at 50.0 µM) it was 40.8%. The growth inhibition was 24% in assay [5] (setting [7]); 45% in assay [5] (setting [8]); 15.8% in assay [5] (at 50.0 µM); -1% in assay [6] (setting [7]); 0% in assay [6] (setting [8]); 33.7% in assay [6] (at 50.0 µM).
